# Pf Dd2 growth = inhibitors of Plasmodium falciparum Dd2 growth. AID 1347417. P. falciparum Dd2 growth, SYBR Green, 72 h. 4.3% of 120,000 active. Potency, µM (highest dose often 28.9 µM), for the others: at the top dose activity, negative = inhibition, actives largely listed as inhibitors; active means well fitted inhibition curve with a large enough effect;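 further: plate controls were DMSO vehicle for no effect and reference drug for full effect; nearly all actives have a fitted effect of over 65% in size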
#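 Readout: SYBR Green fluorescence, 485 nm excitation, 535 nm emission, after ~16 h lysis at 37C. Before that, Dd2-infected red cells (2.5% hematocrit) grew 72 h with compound, 29 uM top final concentration.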
# An asterisk follows results filed as active; i = inactive; [ ] = remark or other dose. This excerpt belongs to a sample that is enriched for hits. Potency means the concentration at half of the fitted maximal effect.
SMILES,Pf Dd2 growth
O=C(c1ccc(F)cc1)N1CCC2(CC1)COc1ccccc1[S+](=O)([O-])N2,i
CCS(=O)(=O)c1ncc(N(Cc2ccco2)Cc2sccc2C)c(C(=O)Nc2cc(C)ccc2C)n1,5.6µM*
Cc1ccc(NC(=O)c2cn(-c3ccccc3)nc2-c2ccccc2)cc1,-28%
O=C(NCC1CN(C(=O)Cc2cccc(Cl)c2)CC12CN(c1ccccc1)C2)C1CC1 (stereo not drawn),8.9µM*
O=C(c1cc(-c2cccs2)[nH]n1)N1CCc2c(nc3cc(-c4ccccc4)[nH]n3c2=O)C1,-22%
COc1ccc(NC(=O)N2C[C@@H]3C[C@H](C2)c2c(NS(=O)(=O)c4ccccc4)ccc(=O)n2C3)cc1,26%
CC1=C[C@@H](CN2CCN(c3ncccn3)CC2)[C@H](C(C)C)C[C@H]1Cc1nnc(COc2ccc(F)cc2)o1,0.89µM*
N#Cc1cc2c(nc1SCC(=O)Nc1ccc(Cl)c(C(F)(F)F)c1)C1CCN2CC1,5µM*
O=C(c1ccc(Cl)cc1)N1CCC(Cc2nc(-c3cnccn3)no2)CC1,-19%
COc1ccc(C)cc1-n1c(-c2ccc(Cl)cc2)cc2c1CC(C)(C)CC2=O,1µM*
CC(C)c1nncn1C1CCN(S(=O)(=O)Cc2cccc(Cl)c2)CC1,-23%
Cc1c(F)cccc1NC(=O)N1CCC(OC2CCN(Cc3ccccc3)CC2)CC1,4.5µM*
CC(C)CCNC(=O)c1cc(-c2ccc(Br)s2)nc2ccccc12,3%
CC(C)C(=O)N1CCC2(CC1)CC(N(Cc1ccccc1)C1CC1)CCO2 (stereo not drawn),-23%
CN(c1cc(=O)c2ccnc(-c3cccc(CO)c3)c2o1)C1CCOCC1,i
CC(=O)N(C1CC1)C1CCOC2(CCN(C(=O)CCCc3ccccc3)CC2)C1 (stereo not drawn),i
COc1cccc(-c2cnc3n[nH]c(-c4ccccc4)c3n2)c1,-23%[44.1 µM]
COCc1noc([C@@H]2CN(C3CCN(CC(C)C)CC3)C[C@H]2CO)n1,23%
CC(=O)N1CCN(C(=O)c2nc(-c3ccccc3)cs2)CC(O)C1 (stereo not drawn),1%
CCC(C)NC(=O)C(NC(=O)c1ccc(C)cc1)C1CCN(C(=O)c2ccc(F)cc2)CC1 (stereo not drawn),i
C=CCNC(=O)c1cn2c(n1)CN(C(=O)c1ccccc1)CC2,8%
COc1ccc(OC)c(NC(=O)Cn2cc(S(=O)(=O)c3ccccc3)c(=O)c3cc(C)ccc32)c1,i
CCOc1ccc(NC(=O)c2c(NCc3cccnc3)sc3c2CCC(C)C3)cc1 (stereo not drawn),i
COc1ccc(-c2nc(CSCC(=O)N3CCN(c4ccccc4)CC3)c(C)o2)cc1,7.1µM*
COc1ccc(-c2cnc3[nH]cc(CC(=O)Nc4cccnc4)c3c2)cc1,i
SMILES,Pf Dd2 growth
Cc1noc(CN2CCc3nc(-c4ccc(F)cc4F)[nH]c3C2)n1,-7%
COc1cc2c(cc1OC)C(CNC(=O)c1ccco1)N(C(=O)Nc1cccc(F)c1)CC2 (stereo not drawn),i
Cc1ccccc1C(=O)N(C)CC1CCOCC1,0%
COC[C@@H]1CN(C(=O)c2ccnc(C)c2)C[C@H]1C(N)=O,17%
CC1(C)[C@H]2CC[C@@H](CN[S+](=O)([O-])c3ccccc3)[C@@H]1C2,11µM*
CC(C)(C)OC(=O)N1CCC(c2c(C(=O)Nc3cccc(C(F)(F)F)c3)cnn2-c2ccc(F)cc2F)CC1,11µM*
CCOC(=O)c1ccc(N2C(=O)c3[nH]nc(-c4ccc(OCC)cc4)c3C2c2ccc(OC)cc2OC)cc1 (stereo not drawn),7.9µM*
C[C@@]1(O)CCN(CC(=O)N2CCOc3ccccc32)C[C@@H]1O,-8%
CC(C)N1CCC(O)(c2csc(CN3CC[C@@H](O)C3)n2)CC1,23%[44.1 µM]
c1ccc(-c2cc(CC3(NCC4CC4)COC3)no2)nc1,-3%[44.1 µM]
CCn1cc(S(=O)(=O)NCCc2noc(COC)n2)cn1,29%
Cc1cc(Cl)ccc1NS(=O)(=O)c1ccc2c(c1)CCN2S(C)(=O)=O,0%
COc1ccc(CN2CCN(Cc3cc4ccccc4[nH]3)CC2CCO)c(C)c1C (stereo not drawn),8.9µM*
O=C1NCc2ccccc2CC12CCCCN2Cc1ccc(O)cc1 (stereo not drawn),-3%
COc1ccc(N2CCN(Cc3cc(=O)oc4ccc(OC)cc34)CC2)cc1,-13%
O=C1NCCCCCCN(C(=O)Cc2cccnc2)[C@@H]2C[C@@H](c3nc(-c4cccnc4)no3)C[C@H]12,i
COc1ccccc1CN1CCC2(CC1)OC(=O)N(Cc1csc(C)n1)C2(C)c1ccccc1 (stereo not drawn),i
Cc1ccc(CN2C(=O)[C@@H]3C[C@@H](O)CN3C3(CN(Cc4ccc(Cl)cc4)C3)C2=O)o1,-13%[44.1 µM]
COc1ccc2[nH]c3c(c2c1)CCN(C)C31CCN(C(=O)C2CC2)CC1,i
O=C(Nc1ccccn1)C1CN(Cc2cccnc2)CC12CCOCC2 (stereo not drawn),-25%
CC(=O)N1CCOc2cc(S(=O)(=O)Nc3cccc(C(F)(F)F)c3)c(Cl)cc21,13µM*
CCNC(=O)c1c(C)oc2c1CN(Cc1sccc1C)CC2,11µM*
CN1Cc2ncnc(NCCc3ccccc3)c2CN(c2ccc(Cl)cc2)C1=O,-25%
COc1ccc(C(=O)N2CCC(N3C(=O)CCC3C(=O)NC(C)C)CC2)cc1 (stereo not drawn),9%
CN(C)Cc1cn(CC2CCN(C(=O)c3ccc4c(c3)OCO4)CC2)nn1,i
SMILES,Pf Dd2 growth
O=C(Nc1ccc(-c2nnc3n2CCCC3)cc1)c1ccncc1,i
Cc1ccc(CNC(=O)c2nnn(CC(=O)Nc3cc(C)ccc3C)c2N)cc1,i
CCOC(=O)c1c(C)oc2nc(C)nc(NCCc3ccc(Cl)cc3)c12,-18%
COc1cccc(CNC(=O)Cn2ccn3nc4c(c3c2=O)CCCC4)c1,8%
Cc1ccc(-c2nnc3c4ccccc4c(-c4ccccc4)nn23)cc1,19%
O=C1NCc2ccccc2CC12CCN(Cc1cccc(O)c1)CC2,6%
CC(C)c1ccc(OCC(=O)c2ccc3c(c2)N(CCCC(=O)N2CCOCC2)C(=O)CO3)cc1,13µM*
Cc1coc2c(C)c3oc(=O)c(CCC(=O)NCCc4ccc(Cl)cc4)c(C)c3cc12,-3%
CCCNC(=O)N1CCC(OCCOc2cccnc2)CC1,15%
CC(=O)N[C@@H]1C=C[C@@H](c2c(C)nn(-c3ccc(C)c(Cl)c3)c2C)C1,i
Cc1ccc(CSc2nc3ccncc3n2Cc2nc(-c3ccc(Cl)cc3)oc2C)cc1,5%
COc1cccc(CNC(=O)CN2C(=O)NC3(CCCCC3)C2=O)c1OC,-14%
COc1ccc(-c2cn3c(n2)sc2cc(C(=O)Nc4cccc(OC)c4)ccc23)cc1,-4%
CCOC(=O)c1c(C)[nH]c(C)c1S(=O)(=O)N1CCCC(C(=O)N2CCN(c3cccc(C)c3C)CC2)C1 (stereo not drawn),0.56µM*
CSc1cccc(NC(=O)Cn2c(-c3cnccn3)nc(C)c(C)c2=O)c1,-23%
COc1cccc(OCc2nc(C(=O)N(C)C(C)c3ccon3)co2)c1 (stereo not drawn),-17%
CCC[C@@H]1CN(c2nc(SC)ncc2C(=O)OCC)C[C@H]1N(C)C,13µM*
COc1cccc(NC(=O)c2ccc3c(c2)C(O)CCCCCN3C)c1 (stereo not drawn),-9%

# Screening results from PubChem.
